The supplement of paper PMC6411743
± gives the standard deviation of the averaged measurements. Of roughly 6,200 targets only a part is listed; those with the largest changes were picked by preference.

Compound: Nc1ncnc2c1ncn2[C@@H]1O[C@H](COP(=O)(O)OP(=O)(O)NP(=O)(O)O)[C@@H](O)[C@H]1O [adenylyl imidodiphosphate]
Assay: NP40-soluble protein abundance relative to vehicle (solubility fold change) (ratio); higher = more soluble protein in presence of AMP-PNP
Summary of the method: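 Crude Jurkat lysate, prepared by Dounce homogenisation, was exposed to eight concentrations from 0.1 to 10 mM for 10 min at room temperature and then 3 min at 37 °C. Solubilisation used 0.8% NP40 with benzonase for 60 min at 4 °C, followed by ultracentrifugation and TMT labelling of the supernatant for LC-MS/MS. After vsn normalisation of intensities, each value is the fold change against the detergent-processed vehicle within each replicate, across three independent experiments.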

Chain of UniProt P10619 (P10619 whole entry, one chain of several): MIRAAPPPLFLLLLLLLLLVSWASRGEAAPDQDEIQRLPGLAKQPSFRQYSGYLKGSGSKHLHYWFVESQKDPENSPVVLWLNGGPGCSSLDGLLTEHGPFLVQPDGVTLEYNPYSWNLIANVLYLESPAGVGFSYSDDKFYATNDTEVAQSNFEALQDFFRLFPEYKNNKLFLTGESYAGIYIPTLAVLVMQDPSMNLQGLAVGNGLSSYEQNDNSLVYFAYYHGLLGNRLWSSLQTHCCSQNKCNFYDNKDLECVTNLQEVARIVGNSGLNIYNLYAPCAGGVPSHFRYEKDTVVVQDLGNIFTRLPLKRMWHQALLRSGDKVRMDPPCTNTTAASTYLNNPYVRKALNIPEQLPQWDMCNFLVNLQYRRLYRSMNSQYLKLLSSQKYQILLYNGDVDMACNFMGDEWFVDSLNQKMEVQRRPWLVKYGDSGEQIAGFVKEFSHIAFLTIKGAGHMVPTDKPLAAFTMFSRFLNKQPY
Chain of UniProt P78540 (P78540 whole entry): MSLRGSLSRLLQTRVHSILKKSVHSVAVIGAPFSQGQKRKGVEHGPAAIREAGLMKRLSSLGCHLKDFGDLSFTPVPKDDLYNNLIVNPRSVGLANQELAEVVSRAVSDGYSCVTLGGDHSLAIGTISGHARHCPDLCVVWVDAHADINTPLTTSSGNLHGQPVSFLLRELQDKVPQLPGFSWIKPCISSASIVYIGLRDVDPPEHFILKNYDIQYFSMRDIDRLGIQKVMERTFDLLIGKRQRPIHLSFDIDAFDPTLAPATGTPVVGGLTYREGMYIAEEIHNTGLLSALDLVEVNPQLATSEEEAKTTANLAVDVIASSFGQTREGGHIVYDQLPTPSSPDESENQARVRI
Chain of UniProt P54619 (P54619 whole entry): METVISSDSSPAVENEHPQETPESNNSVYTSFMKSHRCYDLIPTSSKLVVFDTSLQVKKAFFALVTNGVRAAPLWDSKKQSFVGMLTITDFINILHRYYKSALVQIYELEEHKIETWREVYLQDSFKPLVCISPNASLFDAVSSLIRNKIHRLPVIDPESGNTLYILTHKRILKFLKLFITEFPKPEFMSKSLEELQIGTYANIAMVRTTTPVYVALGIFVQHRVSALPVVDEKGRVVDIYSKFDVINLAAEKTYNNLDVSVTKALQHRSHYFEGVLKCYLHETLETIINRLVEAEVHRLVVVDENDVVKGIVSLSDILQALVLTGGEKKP
Chain of UniProt Q13107 (Q13107 whole entry): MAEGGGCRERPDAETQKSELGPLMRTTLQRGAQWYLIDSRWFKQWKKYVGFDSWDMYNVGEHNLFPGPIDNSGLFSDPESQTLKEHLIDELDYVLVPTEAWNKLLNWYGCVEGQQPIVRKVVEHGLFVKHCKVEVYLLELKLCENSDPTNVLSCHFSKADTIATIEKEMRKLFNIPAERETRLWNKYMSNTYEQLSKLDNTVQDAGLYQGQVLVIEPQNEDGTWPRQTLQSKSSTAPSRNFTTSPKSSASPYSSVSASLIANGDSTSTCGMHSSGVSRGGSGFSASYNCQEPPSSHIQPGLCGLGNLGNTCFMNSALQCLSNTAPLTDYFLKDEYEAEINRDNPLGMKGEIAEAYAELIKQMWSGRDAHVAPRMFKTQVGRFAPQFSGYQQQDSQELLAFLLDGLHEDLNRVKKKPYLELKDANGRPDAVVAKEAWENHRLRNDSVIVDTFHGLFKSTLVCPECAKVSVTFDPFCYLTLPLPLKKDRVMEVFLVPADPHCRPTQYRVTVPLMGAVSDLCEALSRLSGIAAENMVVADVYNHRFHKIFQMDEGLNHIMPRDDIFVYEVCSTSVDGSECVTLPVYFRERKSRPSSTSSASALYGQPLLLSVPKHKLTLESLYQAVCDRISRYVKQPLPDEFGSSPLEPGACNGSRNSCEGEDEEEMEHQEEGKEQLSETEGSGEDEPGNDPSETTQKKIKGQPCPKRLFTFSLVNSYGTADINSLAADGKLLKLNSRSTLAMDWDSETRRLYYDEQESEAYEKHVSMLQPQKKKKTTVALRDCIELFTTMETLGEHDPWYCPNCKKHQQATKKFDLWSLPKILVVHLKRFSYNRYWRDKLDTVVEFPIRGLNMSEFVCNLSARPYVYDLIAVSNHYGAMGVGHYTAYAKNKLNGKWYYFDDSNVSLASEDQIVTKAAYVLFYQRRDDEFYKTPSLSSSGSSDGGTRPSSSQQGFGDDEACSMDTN
Chain of UniProt P18433 (P18433 whole entry, looked up): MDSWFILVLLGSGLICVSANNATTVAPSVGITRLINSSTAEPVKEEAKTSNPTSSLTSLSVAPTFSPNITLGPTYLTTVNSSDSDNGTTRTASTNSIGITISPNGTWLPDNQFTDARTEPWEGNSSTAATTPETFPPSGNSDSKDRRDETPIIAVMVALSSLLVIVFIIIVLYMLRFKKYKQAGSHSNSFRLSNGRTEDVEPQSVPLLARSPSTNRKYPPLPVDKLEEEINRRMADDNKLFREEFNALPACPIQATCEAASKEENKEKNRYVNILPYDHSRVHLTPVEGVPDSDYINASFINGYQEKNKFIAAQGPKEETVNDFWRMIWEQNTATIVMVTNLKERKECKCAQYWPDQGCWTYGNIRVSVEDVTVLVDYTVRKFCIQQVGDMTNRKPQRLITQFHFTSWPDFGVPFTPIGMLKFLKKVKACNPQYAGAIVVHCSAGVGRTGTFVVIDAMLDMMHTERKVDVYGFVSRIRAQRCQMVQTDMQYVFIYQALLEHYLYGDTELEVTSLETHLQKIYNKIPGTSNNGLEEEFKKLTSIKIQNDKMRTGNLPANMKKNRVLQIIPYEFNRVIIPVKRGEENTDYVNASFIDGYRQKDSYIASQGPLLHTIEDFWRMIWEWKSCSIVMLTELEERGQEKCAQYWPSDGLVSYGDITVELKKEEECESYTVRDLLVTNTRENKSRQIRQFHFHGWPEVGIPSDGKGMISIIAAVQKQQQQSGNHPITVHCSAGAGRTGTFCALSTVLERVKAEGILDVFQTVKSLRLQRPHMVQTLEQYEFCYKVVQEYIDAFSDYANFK
Chain of UniProt O95251 (O95251 whole entry): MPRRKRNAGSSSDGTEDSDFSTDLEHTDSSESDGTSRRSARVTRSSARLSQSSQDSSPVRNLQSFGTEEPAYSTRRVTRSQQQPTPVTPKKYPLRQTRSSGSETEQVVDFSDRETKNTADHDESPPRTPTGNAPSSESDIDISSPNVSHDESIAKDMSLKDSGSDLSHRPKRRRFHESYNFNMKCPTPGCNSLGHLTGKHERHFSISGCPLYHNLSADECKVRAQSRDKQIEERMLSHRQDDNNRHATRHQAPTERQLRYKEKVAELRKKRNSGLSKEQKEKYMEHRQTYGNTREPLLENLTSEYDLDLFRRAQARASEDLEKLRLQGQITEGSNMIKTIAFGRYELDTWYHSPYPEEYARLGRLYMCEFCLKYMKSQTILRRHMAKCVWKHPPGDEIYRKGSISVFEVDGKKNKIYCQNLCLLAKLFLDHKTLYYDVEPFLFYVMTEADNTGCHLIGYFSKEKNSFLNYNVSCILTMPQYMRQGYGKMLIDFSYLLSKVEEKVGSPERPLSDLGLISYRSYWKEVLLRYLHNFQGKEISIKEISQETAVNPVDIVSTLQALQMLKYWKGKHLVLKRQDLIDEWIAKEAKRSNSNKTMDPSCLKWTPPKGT
Chain of UniProt P10412 (P10412 whole entry): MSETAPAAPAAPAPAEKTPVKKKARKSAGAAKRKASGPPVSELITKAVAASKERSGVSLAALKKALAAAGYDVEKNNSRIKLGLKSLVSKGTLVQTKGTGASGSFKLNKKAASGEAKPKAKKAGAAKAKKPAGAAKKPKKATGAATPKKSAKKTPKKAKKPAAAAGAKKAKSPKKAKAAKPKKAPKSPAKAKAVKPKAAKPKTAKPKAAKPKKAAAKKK
Chain of UniProt P18065 (P18065 whole entry): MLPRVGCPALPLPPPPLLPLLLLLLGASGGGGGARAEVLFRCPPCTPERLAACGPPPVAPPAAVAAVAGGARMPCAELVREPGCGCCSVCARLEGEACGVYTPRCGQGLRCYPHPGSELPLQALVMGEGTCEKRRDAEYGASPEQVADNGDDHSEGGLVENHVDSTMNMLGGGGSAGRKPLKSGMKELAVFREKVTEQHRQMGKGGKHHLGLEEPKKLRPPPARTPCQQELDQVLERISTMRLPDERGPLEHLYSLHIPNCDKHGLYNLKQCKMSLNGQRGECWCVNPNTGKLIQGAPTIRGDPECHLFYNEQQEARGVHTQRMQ
Chain of UniProt P33981 (P33981 whole entry): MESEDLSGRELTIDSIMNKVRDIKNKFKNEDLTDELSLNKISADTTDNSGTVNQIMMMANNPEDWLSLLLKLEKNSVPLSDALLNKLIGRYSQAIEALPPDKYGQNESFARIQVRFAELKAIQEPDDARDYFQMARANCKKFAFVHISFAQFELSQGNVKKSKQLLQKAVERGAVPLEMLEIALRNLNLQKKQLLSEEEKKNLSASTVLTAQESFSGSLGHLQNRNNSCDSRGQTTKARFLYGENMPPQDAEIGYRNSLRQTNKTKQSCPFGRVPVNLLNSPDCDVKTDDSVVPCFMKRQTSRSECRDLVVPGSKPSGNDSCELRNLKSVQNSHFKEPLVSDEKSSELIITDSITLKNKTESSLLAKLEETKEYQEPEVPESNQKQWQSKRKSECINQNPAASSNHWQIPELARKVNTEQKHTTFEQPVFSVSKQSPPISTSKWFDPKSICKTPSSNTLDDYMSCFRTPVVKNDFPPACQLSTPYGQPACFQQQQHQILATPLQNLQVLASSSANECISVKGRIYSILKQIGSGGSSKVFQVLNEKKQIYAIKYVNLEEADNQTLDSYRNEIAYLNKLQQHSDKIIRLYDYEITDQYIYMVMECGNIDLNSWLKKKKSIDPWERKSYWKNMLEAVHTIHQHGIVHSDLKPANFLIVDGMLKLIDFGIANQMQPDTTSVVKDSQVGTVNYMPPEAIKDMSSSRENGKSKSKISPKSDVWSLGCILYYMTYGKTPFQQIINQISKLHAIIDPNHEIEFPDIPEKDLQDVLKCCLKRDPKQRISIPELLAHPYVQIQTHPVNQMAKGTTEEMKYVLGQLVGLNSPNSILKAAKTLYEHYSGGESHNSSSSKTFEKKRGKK

Target	NP40-soluble protein abundance (concentration: 1mM)	NP40-soluble protein abundance (concentration: 2mM)	NP40-soluble protein abundance (concentration: 4mM)	NP40-soluble protein abundance (concentration: 6mM)	NP40-soluble protein abundance (concentration: 8mM)	NP40-soluble protein abundance (concentration: 10mM)
UniProt O95104|O95104-3|O95104-2	1.1 ± 0.033	1.22 ± 0.083	1.26 ± 0.039	1.34 ± 0.14	1.39 ± 0.071	1.46 ± 0.063
UniProt Q12872|Q12872-2	1.04 ± 0.04	1.11 ± 0.061	1.12 ± 0.043	1.17 ± 0.097	1.2 ± 0.1	1.33 ± 0.1
USP8 (UniProt P40818)	1.036 ± 0.0058	1.05 ± 0.033	1.048 ± 0.0058	0.997 ± 0.015	0.996 ± 0.042	1.01 ± 0.033
UniProt P52824|H0YA20	0.978 ± 0.0098	0.979 ± 0.023	0.955 ± 0.028	0.99 ± 0.025	0.96 ± 0.039	0.986 ± 0.03
UniProt P17096|P17096-2	1.01 ± 0.076	1.19 ± 0.19	1.12 ± 0.047	1.29 ± 0.057	1.31 ± 0.088	1.74 ± 0.29
UniProt P49588|P49588-2	1.01 ± 0.013	0.976 ± 0.05	0.967 ± 0.041	0.979 ± 0.013	0.954 ± 0.03	0.952 ± 0.05
UniProt P33981|P33981-2	1.04 ± 0.027	1.021 ± 0.0069	1.05 ± 0.033	1.018 ± 0.01	1.02 ± 0.034	1.03 ± 0.036
ALDH4A1 (UniProt P30038)	0.99 ± 0.028	1.02 ± 0.016	0.977 ± 0.033	0.975 ± 0.023	0.938 ± 0.013	0.954 ± 0.02
UniProt P16083|Q5TD07	1.02 ± 0.02	0.982 ± 0.074	0.988 ± 0.034	0.991 ± 0.02	0.993 ± 0.04	0.982 ± 0.052
UniProt P38159|P38159-2	1.12 ± 0.09	1.34 ± 0.094	1.34 ± 0.037	1.53 ± 0.16	1.58 ± 0.19	1.82 ± 0.16
UniProt O94804	1.03 ± 0.017	1.04 ± 0.031	1.01 ± 0.027	0.987 ± 0.029	0.96 ± 0.012	0.991 ± 0.048
UniProt P18433|P18433-2|P18433-3|P18433-4	1.029 ± 0.0089	1.03 ± 0.027	1.03 ± 0.032	0.987 ± 0.023	1.02 ± 0.018	1.03 ± 0.036
UniProt O95786|O95786-2	0.996 ± 0.051	0.944 ± 0.035	0.978 ± 0.022	0.942 ± 0.017	0.967 ± 0.021	0.933 ± 0.029
PRIM2 (UniProt P49643)	0.996 ± 0.022	0.954 ± 0.018	1 ± 0.013	1.02 ± 0.044	1.02 ± 0.027	1.02 ± 0.029
UniProt O95251|O95251-4	1.11 ± 0.031	1.17 ± 0.06	1.18 ± 0.063	1.2 ± 0.073	1.25 ± 0.077	1.36 ± 0.088
DLAT (UniProt P10515)	0.959 ± 0.23	0.904 ± 0.2	0.904 ± 0.31	0.877 ± 0.31	0.899 ± 0.27	0.923 ± 0.31
IGFBP2 (UniProt P18065)	1.03 ± 0.034	1.03 ± 0.058	1.01 ± 0.067	0.966 ± 0.0077	0.991 ± 0.021	0.957 ± 0.014
UniProt O95782|O95782-2	0.994 ± 0.03	0.953 ± 0.058	1.07 ± 0.046	1.09 ± 0.044	1.13 ± 0.021	1.13 ± 0.056
RBM34 (UniProt P42696)	1.07 ± 0.069	1.12 ± 0.044	1.15 ± 0.082	1.23 ± 0.12	1.23 ± 0.12	1.36 ± 0.16
USP4 (UniProt Q13107)	1 ± 0.018	0.967 ± 0.044	1 ± 0.046	0.97 ± 0.042	0.975 ± 0.039	0.942 ± 0.038
NUDT2 (UniProt P50583)	0.9311 ± 0.0079	0.909 ± 0.027	1.56 ± 0.26	1.22 ± 0.17	1.49 ± 0.23	1.14 ± 0.14
UniProt P10619|P10619-2|X6R5C5|X6R8A1	0.979 ± 0.018	0.987 ± 0.086	0.984 ± 0.044	1.05 ± 0.11	1.06 ± 0.083	1.07 ± 0.13
UniProt Q13105|Q13105-2|Q13105-3	1.01 ± 0.06	1.011 ± 0.0042	1.03 ± 0.028	1.04 ± 0.057	1.04 ± 0.051	1.07 ± 0.072
UniProt P17812	0.932 ± 0.03	0.873 ± 0.06	0.91 ± 0.033	0.96 ± 0.077	0.97 ± 0.04	0.924 ± 0.044
UniProt P54619|P54619-3|P54619-2	0.993 ± 0.015	0.871 ± 0.092	0.964 ± 0.035	0.943 ± 0.025	1.01 ± 0.02	0.905 ± 0.045
POLR1A (UniProt O95602)	1 ± 0.017	1 ± 0.086	1.07 ± 0.1	1.08 ± 0.12	1.07 ± 0.14	1.11 ± 0.14
PARP1 (UniProt P09874)	1.06 ± 0.018	1.09 ± 0.05	1.21 ± 0.016	1.39 ± 0.027	1.51 ± 0.071	1.59 ± 0.11
UniProt P43155|P43155-2|P43155-3	0.974 ± 0.057	0.965 ± 0.011	1 ± 0.032	1.01 ± 0.086	1.01 ± 0.061	1.01 ± 0.077
ARG2 (UniProt P78540)	0.983 ± 0.026	1.02 ± 0.033	1.02 ± 0.033	1.01 ± 0.027	0.997 ± 0.019	0.985 ± 0.038
HIST1H1E (UniProt P10412)	1.04 ± 0.06	1.15 ± 0.09	1.12 ± 0.05	1.25 ± 0.15	1.24 ± 0.23	1.56 ± 0.14
